Data: the supplement of paper PMC11732987, “Enantioselective OTUD7B fragment discovery through chemoproteomics screening and high-throughput optimisation” (Communications Chemistry, 2025)

Legend:
Assay in all cases: log2 ratio of Biotin-Ahx-Ub-VS probe labelling (fragment/DMSO); higher = less target engagement (more negative = stronger competition), active = hit call of the paper (q ≤ 0.05, log2 ratio ≤ -1)
Settings in all cases: compound concentration: 200 uM; treatment time: 3 h
OTUD6B = biological target: T1, OTUD6B (UniProt Q8N6M0)
T1 sequence (whole entry): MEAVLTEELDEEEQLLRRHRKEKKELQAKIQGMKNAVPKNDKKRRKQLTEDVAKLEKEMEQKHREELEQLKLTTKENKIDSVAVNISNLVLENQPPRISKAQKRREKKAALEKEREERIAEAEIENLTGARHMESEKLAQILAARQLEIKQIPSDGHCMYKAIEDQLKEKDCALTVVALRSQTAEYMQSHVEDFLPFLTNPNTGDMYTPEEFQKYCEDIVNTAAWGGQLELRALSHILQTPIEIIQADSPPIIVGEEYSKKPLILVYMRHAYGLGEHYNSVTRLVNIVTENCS
In short: (§1)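 The table lists average log2 ratios of fragment over vehicle, from an unpaired t-test on global-median-normalised Spectronaut label-free quantities. Proteins with ≥2 unique peptides were used. Samples were HEK293T lysate (495 µg) treated in triplicate with fragment at 200 µM or vehicle for 3 h, then with Biotin-Ahx-Ub-VS (0.5 µM final) for 1 h, with labelled DUBs NeutrAvidin-enriched and run by diaPASEF LC-MS/MS.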

OTUD7B = biological target: T2, OTUD7B (UniProt Q6GQQ9)
T2 sequence (whole entry): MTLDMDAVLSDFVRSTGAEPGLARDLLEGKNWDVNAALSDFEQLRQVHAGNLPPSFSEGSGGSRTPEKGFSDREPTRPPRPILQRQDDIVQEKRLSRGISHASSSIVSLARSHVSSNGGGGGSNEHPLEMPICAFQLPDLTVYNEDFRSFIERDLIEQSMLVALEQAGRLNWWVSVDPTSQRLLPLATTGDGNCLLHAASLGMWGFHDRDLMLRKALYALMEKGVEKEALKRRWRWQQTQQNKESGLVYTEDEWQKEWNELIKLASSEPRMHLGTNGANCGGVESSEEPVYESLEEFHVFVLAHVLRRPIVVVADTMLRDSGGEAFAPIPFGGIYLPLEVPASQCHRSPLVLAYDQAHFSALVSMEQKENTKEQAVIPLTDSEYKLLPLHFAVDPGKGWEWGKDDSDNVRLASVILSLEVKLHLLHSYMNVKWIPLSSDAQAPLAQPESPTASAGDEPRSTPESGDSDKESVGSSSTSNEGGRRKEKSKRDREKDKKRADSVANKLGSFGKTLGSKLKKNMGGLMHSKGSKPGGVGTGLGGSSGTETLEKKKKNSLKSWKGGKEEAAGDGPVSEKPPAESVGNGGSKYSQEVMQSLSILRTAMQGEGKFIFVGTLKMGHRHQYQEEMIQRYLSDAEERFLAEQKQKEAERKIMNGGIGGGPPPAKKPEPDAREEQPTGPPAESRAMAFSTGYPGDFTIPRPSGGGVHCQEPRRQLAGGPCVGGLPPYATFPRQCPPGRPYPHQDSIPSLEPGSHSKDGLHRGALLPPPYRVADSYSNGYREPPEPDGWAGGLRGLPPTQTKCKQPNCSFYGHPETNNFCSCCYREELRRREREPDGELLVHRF
In short: as §1

PRPF8 = PRPF8 (UniProt Q6P2Q9)
In short: as §1

PSMD7 = biological target: T3, PSMD7 (UniProt P51665)
T3 sequence (whole entry): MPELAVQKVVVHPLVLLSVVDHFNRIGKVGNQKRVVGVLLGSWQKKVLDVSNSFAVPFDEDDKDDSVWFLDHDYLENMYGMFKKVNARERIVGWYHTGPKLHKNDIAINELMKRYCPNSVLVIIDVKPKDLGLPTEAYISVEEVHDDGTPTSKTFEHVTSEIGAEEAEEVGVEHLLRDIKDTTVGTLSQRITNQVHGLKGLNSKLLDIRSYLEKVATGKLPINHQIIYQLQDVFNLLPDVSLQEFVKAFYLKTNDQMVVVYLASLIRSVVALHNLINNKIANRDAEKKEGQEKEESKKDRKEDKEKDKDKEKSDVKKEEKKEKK
In short: as §1

UCHL1 = UCHL1 (UniProt P09936)
Chain of UCHL1 (P09936 whole entry, looked up): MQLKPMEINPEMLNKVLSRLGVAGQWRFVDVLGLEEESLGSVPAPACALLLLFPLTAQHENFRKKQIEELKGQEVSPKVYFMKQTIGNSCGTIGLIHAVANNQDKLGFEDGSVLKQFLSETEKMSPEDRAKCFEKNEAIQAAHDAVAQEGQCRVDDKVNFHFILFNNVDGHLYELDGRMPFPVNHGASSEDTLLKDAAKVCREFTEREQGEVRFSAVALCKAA
In short: as §1

UCHL3 = biological target: T4, UCHL3 (UniProt P15374)
T4 sequence (whole entry): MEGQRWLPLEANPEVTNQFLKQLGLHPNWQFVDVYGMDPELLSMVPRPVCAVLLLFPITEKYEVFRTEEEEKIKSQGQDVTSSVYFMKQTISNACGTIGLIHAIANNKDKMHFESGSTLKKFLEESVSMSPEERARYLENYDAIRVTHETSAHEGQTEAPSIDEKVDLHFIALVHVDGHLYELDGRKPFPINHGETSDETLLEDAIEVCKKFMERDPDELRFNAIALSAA
In short: as §1

UCHL5 = biological target: T5, UCHL5 (UniProt Q9Y5K5)
T5 sequence (whole entry): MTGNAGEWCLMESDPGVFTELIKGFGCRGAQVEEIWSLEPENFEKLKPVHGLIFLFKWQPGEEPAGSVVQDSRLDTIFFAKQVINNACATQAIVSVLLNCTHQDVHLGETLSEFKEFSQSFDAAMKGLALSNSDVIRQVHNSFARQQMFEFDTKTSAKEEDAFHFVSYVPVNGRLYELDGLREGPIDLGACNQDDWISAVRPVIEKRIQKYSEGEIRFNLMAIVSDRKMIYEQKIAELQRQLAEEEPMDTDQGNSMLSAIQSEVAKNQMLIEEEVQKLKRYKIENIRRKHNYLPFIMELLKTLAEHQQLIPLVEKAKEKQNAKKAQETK
In short: as §1

USP10 = USP10 (UniProt Q14694)
Chain of USP10 (Q14694 whole entry): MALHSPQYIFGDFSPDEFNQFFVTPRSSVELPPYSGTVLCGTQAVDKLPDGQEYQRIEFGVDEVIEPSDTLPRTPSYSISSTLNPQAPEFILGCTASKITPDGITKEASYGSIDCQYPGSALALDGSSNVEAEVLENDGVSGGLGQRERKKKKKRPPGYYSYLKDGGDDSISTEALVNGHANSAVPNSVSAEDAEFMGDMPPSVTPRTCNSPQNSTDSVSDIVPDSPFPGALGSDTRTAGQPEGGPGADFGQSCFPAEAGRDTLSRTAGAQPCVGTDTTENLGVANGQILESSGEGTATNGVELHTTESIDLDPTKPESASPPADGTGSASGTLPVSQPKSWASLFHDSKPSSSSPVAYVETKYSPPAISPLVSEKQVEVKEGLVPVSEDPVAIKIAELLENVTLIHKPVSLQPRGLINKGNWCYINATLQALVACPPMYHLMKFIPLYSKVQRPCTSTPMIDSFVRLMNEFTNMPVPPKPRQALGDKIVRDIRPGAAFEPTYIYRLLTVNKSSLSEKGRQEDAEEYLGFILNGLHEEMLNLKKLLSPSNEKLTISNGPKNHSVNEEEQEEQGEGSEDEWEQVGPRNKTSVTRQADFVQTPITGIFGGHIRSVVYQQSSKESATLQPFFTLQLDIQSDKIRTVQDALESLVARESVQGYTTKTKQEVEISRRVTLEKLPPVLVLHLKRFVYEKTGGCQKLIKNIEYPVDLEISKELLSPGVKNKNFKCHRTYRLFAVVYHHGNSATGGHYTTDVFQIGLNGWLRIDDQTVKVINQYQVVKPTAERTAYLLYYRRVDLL
In short: as §1

USP15 = biological target: T6, USP15 (UniProt Q9Y4E8)
T6 sequence (whole entry): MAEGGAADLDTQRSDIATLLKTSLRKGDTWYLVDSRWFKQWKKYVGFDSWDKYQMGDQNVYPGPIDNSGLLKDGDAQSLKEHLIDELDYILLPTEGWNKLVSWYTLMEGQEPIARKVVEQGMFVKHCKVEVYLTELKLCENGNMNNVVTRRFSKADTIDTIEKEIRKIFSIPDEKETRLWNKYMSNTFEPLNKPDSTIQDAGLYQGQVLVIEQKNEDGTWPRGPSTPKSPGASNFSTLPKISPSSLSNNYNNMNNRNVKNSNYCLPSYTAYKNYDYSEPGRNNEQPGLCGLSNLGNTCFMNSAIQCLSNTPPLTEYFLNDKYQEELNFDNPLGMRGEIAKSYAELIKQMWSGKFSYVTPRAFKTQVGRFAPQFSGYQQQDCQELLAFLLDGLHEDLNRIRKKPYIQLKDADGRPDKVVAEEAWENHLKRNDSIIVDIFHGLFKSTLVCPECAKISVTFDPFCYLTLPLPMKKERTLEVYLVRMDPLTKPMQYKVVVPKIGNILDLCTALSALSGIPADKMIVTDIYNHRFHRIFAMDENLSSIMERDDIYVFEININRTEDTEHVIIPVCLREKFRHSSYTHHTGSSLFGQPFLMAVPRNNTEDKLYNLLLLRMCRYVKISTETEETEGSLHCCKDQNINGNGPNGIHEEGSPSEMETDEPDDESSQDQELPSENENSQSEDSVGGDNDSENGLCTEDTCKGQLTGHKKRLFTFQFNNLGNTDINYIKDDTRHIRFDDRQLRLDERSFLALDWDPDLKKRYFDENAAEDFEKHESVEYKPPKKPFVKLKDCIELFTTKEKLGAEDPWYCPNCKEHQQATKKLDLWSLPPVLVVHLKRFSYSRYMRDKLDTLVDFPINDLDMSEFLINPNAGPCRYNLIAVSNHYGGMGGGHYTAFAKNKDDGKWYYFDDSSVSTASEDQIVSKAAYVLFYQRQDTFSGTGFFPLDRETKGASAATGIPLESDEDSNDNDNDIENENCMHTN
In short: as §1

USP16 = USP16 (UniProt Q9Y5T5)
Chain of USP16 (Q9Y5T5 whole entry, looked up): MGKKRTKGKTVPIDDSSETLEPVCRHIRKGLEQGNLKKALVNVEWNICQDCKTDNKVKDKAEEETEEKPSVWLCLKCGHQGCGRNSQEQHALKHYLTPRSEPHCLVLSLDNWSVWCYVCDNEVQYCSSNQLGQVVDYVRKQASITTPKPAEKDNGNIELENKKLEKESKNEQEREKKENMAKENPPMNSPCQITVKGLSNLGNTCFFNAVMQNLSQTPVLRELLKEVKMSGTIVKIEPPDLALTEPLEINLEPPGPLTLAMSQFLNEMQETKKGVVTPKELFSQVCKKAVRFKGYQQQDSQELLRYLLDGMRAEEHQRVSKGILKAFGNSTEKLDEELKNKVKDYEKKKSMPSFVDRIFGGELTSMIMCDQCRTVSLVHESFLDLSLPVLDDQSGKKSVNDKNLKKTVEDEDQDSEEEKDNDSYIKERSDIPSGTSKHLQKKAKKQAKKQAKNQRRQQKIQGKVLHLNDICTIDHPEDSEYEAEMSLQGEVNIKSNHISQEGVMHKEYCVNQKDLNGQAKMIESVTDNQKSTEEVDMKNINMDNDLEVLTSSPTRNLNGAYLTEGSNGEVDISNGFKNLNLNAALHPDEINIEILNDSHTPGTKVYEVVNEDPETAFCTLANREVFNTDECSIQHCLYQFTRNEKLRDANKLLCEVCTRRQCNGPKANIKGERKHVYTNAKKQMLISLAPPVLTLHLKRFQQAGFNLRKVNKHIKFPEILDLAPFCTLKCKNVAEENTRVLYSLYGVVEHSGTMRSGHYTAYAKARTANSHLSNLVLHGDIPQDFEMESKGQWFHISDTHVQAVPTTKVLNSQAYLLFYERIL
In short: as §1

Measured: log2 ratio of Biotin-Ahx-Ub-VS probe labelling

Cl.O=C(CCl)N1CCN(Cc2ccccc2)CC1
inactive: OTUD6B -0.117 | OTUD7B -0.1 | PRPF8 -0.0463 | PSMD7 -0.259 | UCHL1 -0.902 | UCHL3 0.47 | UCHL5 -0.282 | USP10 -0.119 | USP15 -0.171 | USP16 -0.587
